A selection: hits, their analogues and other compounds. The true share with any hit is near 4.3%.
Wnt bcat act = activators of Wnt/beta-catenin signaling. Wnt/beta-catenin reporter cell assay, activator, plate reader. activation, % at 9.35 µM. 300,000 compounds, 1.2% hits. AID 743398; in the data active means activation above about 30%, passing the limit was not always enough; inconclusive means no clear call, values can overlap the other calls;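 further: 0% = neutral control wells and 100% = positive control wells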
SMARCA2 activ = SMARCA2 function activation, primary screen; activation, % at 9.1 µM; AID 652017; MG213 cells, MMTV-luciferase reporter, dexamethasone, overnight; 370,000 compounds, 1% hits; in the data active means activation above about 7.8%;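 further: 0% = vehicle wells and 100% = reference activator wells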
MITF TRPM1 HTS = activators of MITF-driven TRPM1 promoter activity in SK-MEL-5 cells. activation, % at 12.5 µM. 300,000 compounds, 0.75% hits. SK-MEL-5 TRPM1-promoter luciferase, 24 h; % of positive control, neutral wells = 0;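 active means mean activation of at least 80% with every replicate also reaching 80%; inconclusive means mean reaches 80% but some replicate falls short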;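 further: 0% = neutral control wells and 100% = parthenolide positive control wells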
FGF22 binding = shifts melting point of recombinant human FGF22. Q9HCT0. recombinant FGF22 thermal shift, SYPRO orange fluorescence; percent of sucrose octasulfate shift, DMSO zero. 340,000 compounds, 1.5% hits. activity (Tm shift, normalised), % at 9.99 µM;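 active means mean Tm shift, scaled 0 neutral to 100 positive control, at about 1.3% or above, every replicate too, limit read from the data; inconclusive means no clear call, values can overlap the other calls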
Target sequence (Q9HCT0 whole entry, looked up): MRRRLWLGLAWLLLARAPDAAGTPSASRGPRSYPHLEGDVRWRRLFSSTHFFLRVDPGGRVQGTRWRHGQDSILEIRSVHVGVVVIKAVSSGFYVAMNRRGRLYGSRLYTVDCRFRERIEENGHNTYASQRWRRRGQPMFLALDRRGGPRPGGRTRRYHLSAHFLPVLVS
esBAF inh = SWI/SNF esBAF complex inhibition | 350,000 compounds, 2% hits | reporter increase, % at 12.5 µM | AID 602393 | mouse ES cells, Bmi1-luciferase knock-in reporter, 24 h; 100% = twice the neutral-well signal; in the data active means activation above about 40%; inconclusive means no clear call, values can overlap the other calls;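 further: 0% = median of the plate's neutral control wells and 100% = double that signal; a rise in the Bmi1 reporter signal indicates esBAF inhibition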
MLL AF4-AF9 inh = inhibitors of human MLL-AF4/AF9 interaction | P42568 | AlphaScreen, biotin-AF4 peptide binding to FLAG-AF9 | inhibition, % at 10 µM | 350,000 compounds, 0.47% hits | AID 651704;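 active means every replicate reaching a set inhibition limit, whatever the replicate mean, cut at about 25% in these data; inconclusive means mean inhibition reaches that limit but some replicates miss it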;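 further: 0% = plate neutral control median and 100% = total signal loss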
* marks the source's active call; other numbers are inactive results; ? = inconclusive; / = no result given.

SMILES	Wnt bcat act	SMARCA2 activ	MITF TRPM1 HTS	FGF22 binding	esBAF inh	MLL AF4-AF9 inh
CCOc1ccc(Nc2cc(C)c3ccccc3n2)cc1	13	0	?	1	46*	8
CCCc1cc(C(=O)Nc2cccc(C(C)=O)c2)no1	40*	7.9*	52	0	51*	-5
Cc1ccsc1C1Nc2ccccc2-c2nc3ccccc3n21 (stereo unspecified)	19	1	49	0	/	-4
CCc1nnc(NS(=O)(=O)c2ccc(NC(=S)NC(=O)/C=C/c3ccc(F)cc3)cc2)s1	1	-1	6	/	/	/
O=c1oc2cc(OCc3ccc(F)cc3F)ccc2cc1-c1ccccn1	/	-3	72	/	45*	/
N#C[C@@H]1[C@@H](c2ccc(-c3cncnc3)cc2)[C@H](CO)N1C(=O)C1CCOCC1	/	/	/	0	2	-2
CNc1oc(-c2ccc(OCc3ccccc3)cc2)nc1C#N	/	3	75	/	69*	/
COCc1cc(C)nc(SCc2nc3ccccc3c(=O)[nH]2)c1C#N	-1	0	21	43*	14	-1
O=C(Cc1cccs1)NCc1ccc(Cl)cc1Cl	27	6	/	0	66*	5
O=C(O)CCNc1ccc(NCCC(=O)O)c2c1C(=O)c1ccccc1C2=O	0	-4	-24	-1	/	32*
COc1ccc(CN(C)C(C)C(=O)Nc2ccc(S(=O)(=O)N3CCCCC3)cc2)cc1F (stereo unspecified)	34*	-2	-3	0	24	2
CCN=C1NC(c2ccccc2C(F)(F)F)C(C(=O)OC)=C(C)N1Cc1ccc(C(F)(F)F)cc1 (stereo unspecified)	-4	-2	/	0	/	/
COc1ccc(CCn2c(C)cc(C(=O)COC(=O)c3ccc(O)cc3O)c2C)cc1	2	-5	/	0	/	-2
Clc1ccc(SCNc2ccccc2Cl)cc1	3	-1	-11	0	7	1
COc1ccc(Br)cc1/C=C/C(=O)NCC(=O)O	1	-3	-14	44*	/	-1
CC(=O)Nc1ccc(S(=O)(=O)Nc2nc3ccccc3nc2Nc2ccccc2)cc1	-3	1	8	1	/	-1
Cc1cc(C)c2nc(NCc3ccccc3O)sc2c1	16	4	95*	0	45*	-1
NC(=O)c1ccc(NC(=O)COC(=O)CCC(=O)c2ccc(Cl)cc2)cc1	19	-1	10	43*	/	-2
O=C(NCc1cccs1)Nc1cccc(Cl)c1	/	1	42	/	59*	/
CC(C)CC#Cc1ccc2c(c1)O[C@@H](CN(C)S(C)(=O)=O)[C@H](C)CN([C@@H](C)CO)S2(=O)=O	/	/	/	0	-1	1
Nc1nc(N)c(N=O)c(OCC2CCCCC2)n1	0	6	-13	0	42*	2
CCOCCCn1c(SCC(=O)Nc2cccc(OC)c2)nc2ccccc2c1=O	0	-2	4	0	10	-9
O=[N+]([O-])c1ccc(COc2cccc3cccnc23)cc1	13	0	93*	0	83*	-21
Cc1ccc(-c2c(C)sc(=NC(=O)c3ccco3)n2C)cc1	/	2	100*	/	57*	/
O=C(OCc1cc(=O)n2ccsc2n1)c1ccc(O)cc1O	26	0	54	0	54*	-1
SMILES	Wnt bcat act	SMARCA2 activ	MITF TRPM1 HTS	FGF22 binding	esBAF inh	MLL AF4-AF9 inh
Cc1ccc(OCc2cc(C(=O)N3CCC(c4ccccc4Cl)C3)no2)cc1C (stereo unspecified)	29	2	50	0	57*	-1
CCOC(=O)c1c(-c2ccccc2)nc2cc(C)ccn12	21	7	/	/	52*	/
COc1ccc(S(=O)(=O)Nc2ccc3c(c2)C(=O)N([C@H](C)CO)C[C@@H](C)[C@@H](CN(C)Cc2ccccc2)OCCCC[C@H](C)O3)cc1	/	/	/	0	-10	/
Cc1ccc2oc(C(=O)N(Cc3ccncc3)CC3CCCO3)c(C)c2c1 (stereo unspecified)	15	2	64	0	58*	0
CCOC(=O)[C@]12CCCCC/C=C\1N(CCc1ccc(Cl)cc1)C(=O)[C@H]2CC(=O)NCc1ccc(C)o1	/	1	/	/	/	/
O=C(C1CC1)N1CC2(C1)[C@H](c1ccccc1)[C@@H](CO)N2CC1CCCC1	/	/	/	/	/	-3
O=C1CN(C(=O)/C=C/c2ccco2)c2ccccc2N1	2	2	1	44*	/	-3
